Screening data (PubChem BioAssay)
DAX1 inh-1 = inhibits human nuclear receptor DAX1; P51843; HEK293 Gal4-DAX1 luciferase reporter, luminescence; inhibition, % at 6.75 µM; 340,000 compounds, 0.99% hits; AID 504766;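 active means inhibition above the mean over all tested compounds plus 3 SD, cut at about 4.2% in these data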;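 further: 0% = DAX1-transfected cells with DMSO and 100% = empty-vector control cells with DMSO; inhibition shows as a rise in luminescence from relieved DAX1 repression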
Target sequence (P51843 207-470 limits assumed): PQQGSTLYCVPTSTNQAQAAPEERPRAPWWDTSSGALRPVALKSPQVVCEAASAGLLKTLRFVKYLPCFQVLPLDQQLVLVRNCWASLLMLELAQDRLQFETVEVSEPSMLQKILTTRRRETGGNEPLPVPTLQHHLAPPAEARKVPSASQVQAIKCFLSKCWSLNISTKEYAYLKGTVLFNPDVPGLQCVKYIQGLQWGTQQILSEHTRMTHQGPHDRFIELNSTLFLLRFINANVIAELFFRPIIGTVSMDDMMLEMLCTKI
SMARCA2 activ = increases SMARCA2 function in MMTV reporter cells; MG213 cells, MMTV-luciferase reporter, dexamethasone, overnight; activation, % at 9.1 µM; 370,000 compounds, 1% hits; in the data active means activation above about 7.8%;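 further: 0% = vehicle wells and 100% = reference activator wells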
hgDAF-12 ag = hgDAF-12 agonism, primary luciferase screen; 370,000 compounds, 1.8% hits; HEK293 GAL4-hgDAF12 UAS-luciferase reporter, agonist luminescence; normalized to butyrate control; activation, % at 6.8 µM;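 active means activation above a cutoff set at the mean of all screened compounds plus 3 SD, cut at about 10% in these data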;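 further: 0% = DMSO wells and 100% = sodium butyrate wells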
hcDAF12 agonist = activators of H. contortus DAF-12 nuclear receptor | HEK293 hcDAF-12 lit1-tk-luc reporter, luminescence; 0% DMSO, 100% Δ7-dafachronic acid | activation, % at 6.8 µM | 370,000 compounds, 1.4% hits | AID 652067;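 active means activation above the mean of all tested compounds plus 3 SD, cut at about 5.5% in these data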;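 further: 100% = response to 3 µM Δ7-dafachronic acid high control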
ssDAF-12 act = activators of S. stercoralis DAF-12 nuclear receptor. 370,000 compounds, 1% hits. activation, % at 6.8 µM. HEK293 ssDAF-12/GRIP1 lit1-tk-luc reporter, luminescence; % of 3 µM dafachronic acid response. AID 652126;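 active means activation above the mean over all tested compounds plus 3 SD, cut at about 0.9% in these data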;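 further: 0% = DMSO-only wells and 100% = 3 µM delta7-dafachronic acid wells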
DAX1 inh-2 = blocks DAX1 repression of SF-1 activated StAR promoter; HEK293T StAR-luciferase reporter, SF-1/DAX-1 repression relief; inhibition, % at 6.8 µM; 370,000 compounds, 1.1% hits;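 active means inhibition above the mean over all tested compounds plus 3 SD, cut at about 3.6% in these data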;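 further: 0% = DAX-1 cells with DMSO and 100% = cells lacking DAX-1 with DMSO; higher inhibition means more luminescence from relief of DAX-1 repression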
DAX1 inh confirm = NR0B1 (human) inhibition, confirmation; shares compounds with DAX1 inh-2; HEK293T StAR-promoter luciferase reporter, SF-1/DAX-1 repression; inhibition, % at 6.8 µM; 2,400 compounds, 87% hits; AID 652134;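 active means inhibition above the average of every tested compound plus 3 SD, cut at about 3.8% in these data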;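 further: 0% = DAX-1 cells with DMSO and 100% = no DAX-1 control cells with DMSO; active compounds raise luminescence by relieving repression of the StAR reporter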
Target sequence (P51843 whole entry, looked up): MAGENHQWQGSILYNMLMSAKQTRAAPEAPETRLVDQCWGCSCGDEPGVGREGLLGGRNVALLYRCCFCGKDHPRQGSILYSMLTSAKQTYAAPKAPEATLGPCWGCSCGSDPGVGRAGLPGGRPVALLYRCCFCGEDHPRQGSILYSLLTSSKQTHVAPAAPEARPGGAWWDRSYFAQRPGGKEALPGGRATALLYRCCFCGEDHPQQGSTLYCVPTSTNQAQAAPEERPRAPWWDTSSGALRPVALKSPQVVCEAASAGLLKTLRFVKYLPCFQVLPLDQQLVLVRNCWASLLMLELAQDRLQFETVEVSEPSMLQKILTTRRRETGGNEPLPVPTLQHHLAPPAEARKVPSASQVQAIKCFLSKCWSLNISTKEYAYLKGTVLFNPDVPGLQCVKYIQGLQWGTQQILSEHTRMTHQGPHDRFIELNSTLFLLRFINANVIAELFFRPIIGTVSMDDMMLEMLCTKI
SF1 AF2mut Luc = nonselective inhibitor or artifact in SF-1 mutant DAX1 counter-screen; inhibition, % at 6.8 µM; 2,400 compounds, 78% hits; shares compounds with DAX1 inh-2; HEK293 StAR-luciferase, SF-1 AF2 mutant, luminescence;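 active means inhibition above the mean of all tested compounds plus 3 SD, cut at about 3% in these data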;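 further: 0% = DAX-1 transfected cells with DMSO and 100% = cells without DAX-1 with DMSO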
SMARCA2 act conf = confirmation of SMARCA2 (BRM) function activators. shares compounds with SMARCA2 activ. MG213 cells, MMTV-luciferase with dexamethasone, luminescence, overnight; MG213 cells expressing E1A, Rb sequestered; DMSO wells 0%, reference activator 100%. activation, % at 9.1 µM. 3,500 compounds, 30% hits. AID 652260;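 active means activation above its plate's cutoff, the mean activation of tested wells plus 3 SD, cut at about 7.9% in these data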
GAL4-VP16 Luc = GAL4-VP16 reporter activation counter-screen; shares compounds with SMARCA2 activ; HEK293 GAL4-VP16 pG5luc reporter, luciferase luminescence; scaled: DMSO wells 0%, SAHA wells 100%; activation, % at 9.1 µM; 3,500 compounds, 41% hits; AID 686939;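 active means activation above the solvent-only control well mean plus 3 SD, averaged across control plates, cut at about 5.2% in these data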
LXRb hcDAF ctr = counter-screen for hcDAF-12 agonists: agonists of human LXR-beta; shares compounds with hcDAF12 agonist; 3,400 tested, under 10 active; activation, % at 6.8 µM; AID 743027; HEK293 Gal4-LXR tk-luc reporter, luminescence, 24 h; normalized: DMSO 0%, positive control 100%;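 active means mean percent activation of the reporter above a cutoff set as the average over tested compounds plus their standard deviation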
hcDAF12 conf = hcDAF-12 agonism, confirmation assay; AID 743032; shares compounds with hcDAF12 agonist; 3,400 compounds, 61% hits; HEK293 hcDAF-12 lit1-tk-luc reporter, luminescence; % of Δ7-dafachronic acid response; activation, % at 6.8 µM;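 active means mean activation across triplicate tests above the threshold derived from the earlier primary screen, cut at about 5.5% in these data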;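 further: 0% = DMSO only wells and 100% = 3 µM Δ7-dafachronic acid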
Active calls of the source: *. An excerpt weighted towards active compounds, which were near 4.8% of everything screened.

How did CC(C)c1ccc(-n2nc3ccc(N)cc3n2)cc1 do in these assays?
DAX1 inh-1: 0; SMARCA2 activ: 0; hgDAF-12 ag: 15*; hcDAF12 agonist: 9.8*; ssDAF-12 act: 2.2*; DAX1 inh-2: 5.1*; DAX1 inh confirm: 14*; SF1 AF2mut Luc: 7.8*; LXRb hcDAF ctr: 2; hcDAF12 conf: 18*

How did CCN(CC)c1ccc(/C=C(\C#N)C(=O)NCc2ccccc2)cc1 do in these assays?
DAX1 inh-1: -2

Results for NNC(=O)c1ccc(COc2ccc3ccccc3c2)o1 ?
DAX1 inh-1: -1; SMARCA2 activ: -4; hgDAF-12 ag: 6; hcDAF12 agonist: 2; ssDAF-12 act: -1; DAX1 inh-2: 0

What do the screens show for `O=C(Nc1ccccc1)Nc1ccc(C(=O)N2CCCC2)cc1`?
DAX1 inh-1: -1; SMARCA2 activ: 2; hgDAF-12 ag: 17*; hcDAF12 agonist: 8.8*; ssDAF-12 act: 0; DAX1 inh-2: 4.9*; DAX1 inh confirm: 13*; SF1 AF2mut Luc: 7.5*; LXRb hcDAF ctr: 1; hcDAF12 conf: 6.9*

Results for Cc1ccc(-n2nc3ccc(NC(=O)C(C)C)cc3n2)cc1 ?
DAX1 inh-1: 2; SMARCA2 activ: 4; hgDAF-12 ag: 17*; hcDAF12 agonist: 9.8*; ssDAF-12 act: 1.0*; DAX1 inh-2: 5.1*; DAX1 inh confirm: 16*; SF1 AF2mut Luc: 7.7*; LXRb hcDAF ctr: 2; hcDAF12 conf: 6.8*

What do the screens show for `CCOc1ccc(-n2c(SCC(=O)Nc3nccs3)nnc2-c2ccoc2C)cc1`?
DAX1 inh-1: 2; SMARCA2 activ: 2; hgDAF-12 ag: 0; hcDAF12 agonist: -2; ssDAF-12 act: -1; DAX1 inh-2: 0

Results for Nc1[nH]n(-c2ccccc2)c(=O)c1N=Nc1ccc2c(c1)OCCO2 ?
DAX1 inh-1: -1; SMARCA2 activ: 3; hgDAF-12 ag: 15*; hcDAF12 agonist: 9.4*; ssDAF-12 act: 2.1*; DAX1 inh-2: 5.0*; DAX1 inh confirm: 13*; SF1 AF2mut Luc: 6.0*; LXRb hcDAF ctr: 2; hcDAF12 conf: 12*

How did COc1ccccc1N1CCN(Cc2c[nH]c3ccccc23)CC1 do in these assays?
SMARCA2 activ: -4; hgDAF-12 ag: 1; hcDAF12 agonist: 2; ssDAF-12 act: 0; DAX1 inh-2: -1

Results for CCc1c(C)nc(SC/C=C/c2ccccc2)[nH]c1=O ?
DAX1 inh-1: 0

Results for CC1(O)C(c2ccccc2)=Nc2ccccc21 (stereo unspecified) ?
DAX1 inh-1: 4.5*; SMARCA2 activ: 9.5*; hgDAF-12 ag: 11*; hcDAF12 agonist: 9.9*; ssDAF-12 act: 0; DAX1 inh-2: 5.3*; DAX1 inh confirm: 13*; SF1 AF2mut Luc: 7.6*; SMARCA2 act conf: 12*; GAL4-VP16 Luc: 13*; LXRb hcDAF ctr: 1; hcDAF12 conf: 6.5*

What do the screens show for `COCCn1c(C)cc(C(=O)COC(=O)c2cccnc2SC)c1C`?
DAX1 inh-1: 2; SMARCA2 activ: 2; hgDAF-12 ag: 9; hcDAF12 agonist: 7.7*; ssDAF-12 act: 0; DAX1 inh-2: 5.8*; DAX1 inh confirm: 16*; SF1 AF2mut Luc: 5.6*; LXRb hcDAF ctr: 2; hcDAF12 conf: 9.4*

How did CC1CCCC(C)N1C(=O)COC(=O)CSc1ccc([N+](=O)[O-])cc1 (stereo unspecified) do in these assays?
DAX1 inh-1: 0; SMARCA2 activ: -3; hgDAF-12 ag: 0; hcDAF12 agonist: 5; ssDAF-12 act: -1; DAX1 inh-2: -1

How did C/C(=N/NC(=O)c1ccco1)c1ccc(NC(=O)c2ccc(Br)o2)cc1 do in these assays?
DAX1 inh-1: 0; SMARCA2 activ: 9.5*; hgDAF-12 ag: 9; hcDAF12 agonist: 4; ssDAF-12 act: -1; DAX1 inh-2: 5.9*; DAX1 inh confirm: 3; SF1 AF2mut Luc: 2; SMARCA2 act conf: 2; GAL4-VP16 Luc: 9.7*

Results for COc1cccc(-c2nc3n(n2)CCc2ccccc2-3)c1 ?
DAX1 inh-1: 4.3*; SMARCA2 activ: 4; hgDAF-12 ag: 20*; hcDAF12 agonist: 17*; ssDAF-12 act: 2.0*; DAX1 inh-2: 8.3*; DAX1 inh confirm: 7.5*; SF1 AF2mut Luc: 4.1*; LXRb hcDAF ctr: 1; hcDAF12 conf: 16*

How did COc1ccc(OC)c(C(=O)NC2CCSc3ccccc32)c1 (stereo unspecified) do in these assays?
DAX1 inh-1: 0; SMARCA2 activ: 0; hgDAF-12 ag: 0; hcDAF12 agonist: -1; ssDAF-12 act: -1; DAX1 inh-2: -1

Results for Cc1occc1C(=O)N/N=C/c1ccc[nH]1 ?
DAX1 inh-1: 2; SMARCA2 activ: 8.2*; hgDAF-12 ag: 11*; hcDAF12 agonist: 3; ssDAF-12 act: 0; DAX1 inh-2: 5.2*; DAX1 inh confirm: 3; SF1 AF2mut Luc: 1; SMARCA2 act conf: 3; GAL4-VP16 Luc: 2

Results for Cc1ccc(N=Nc2cc(C)ccc2N)cc1 ?
DAX1 inh-1: 0; SMARCA2 activ: 3; hgDAF-12 ag: 17*; hcDAF12 agonist: 20*; ssDAF-12 act: 2.8*; DAX1 inh-2: 4.7*; DAX1 inh confirm: 18*; SF1 AF2mut Luc: 8.1*; LXRb hcDAF ctr: 2; hcDAF12 conf: 22*
